Experimental data published in PubChem BioAssay AID720700 (The Scripps Research Institute Molecular Screening Center, 2013).
Out of some 370,000 compounds screened, about 3,100 (0.84%) were called active. Cut-off read from the data, not from the text of the source: active = inhibition above about 9.5%; inactive = the rest. The list comes from a sample in which actives are over-represented; it also holds similar structures and randomly drawn compounds.

Each compound was assayed against 1-phosphatidylinositol 4,5-bisphosphate phosphodiesterase gamma-1 (Homo sapiens) (UniProt P19174) (assay: PLC-gamma1 enzyme inhibitors, primary screen, biochemical, fluorescence, purified enzyme (AID 720700)). Details: purified PLC-gamma1, fluorogenic substrate, at 12.2 µM, stronger effect = higher value.
Sequence of 1-phosphatidylinositol 4,5-bisphosphate phosphodiesterase gamma-1 (Homo sapiens) (P19174 whole entry, looked up): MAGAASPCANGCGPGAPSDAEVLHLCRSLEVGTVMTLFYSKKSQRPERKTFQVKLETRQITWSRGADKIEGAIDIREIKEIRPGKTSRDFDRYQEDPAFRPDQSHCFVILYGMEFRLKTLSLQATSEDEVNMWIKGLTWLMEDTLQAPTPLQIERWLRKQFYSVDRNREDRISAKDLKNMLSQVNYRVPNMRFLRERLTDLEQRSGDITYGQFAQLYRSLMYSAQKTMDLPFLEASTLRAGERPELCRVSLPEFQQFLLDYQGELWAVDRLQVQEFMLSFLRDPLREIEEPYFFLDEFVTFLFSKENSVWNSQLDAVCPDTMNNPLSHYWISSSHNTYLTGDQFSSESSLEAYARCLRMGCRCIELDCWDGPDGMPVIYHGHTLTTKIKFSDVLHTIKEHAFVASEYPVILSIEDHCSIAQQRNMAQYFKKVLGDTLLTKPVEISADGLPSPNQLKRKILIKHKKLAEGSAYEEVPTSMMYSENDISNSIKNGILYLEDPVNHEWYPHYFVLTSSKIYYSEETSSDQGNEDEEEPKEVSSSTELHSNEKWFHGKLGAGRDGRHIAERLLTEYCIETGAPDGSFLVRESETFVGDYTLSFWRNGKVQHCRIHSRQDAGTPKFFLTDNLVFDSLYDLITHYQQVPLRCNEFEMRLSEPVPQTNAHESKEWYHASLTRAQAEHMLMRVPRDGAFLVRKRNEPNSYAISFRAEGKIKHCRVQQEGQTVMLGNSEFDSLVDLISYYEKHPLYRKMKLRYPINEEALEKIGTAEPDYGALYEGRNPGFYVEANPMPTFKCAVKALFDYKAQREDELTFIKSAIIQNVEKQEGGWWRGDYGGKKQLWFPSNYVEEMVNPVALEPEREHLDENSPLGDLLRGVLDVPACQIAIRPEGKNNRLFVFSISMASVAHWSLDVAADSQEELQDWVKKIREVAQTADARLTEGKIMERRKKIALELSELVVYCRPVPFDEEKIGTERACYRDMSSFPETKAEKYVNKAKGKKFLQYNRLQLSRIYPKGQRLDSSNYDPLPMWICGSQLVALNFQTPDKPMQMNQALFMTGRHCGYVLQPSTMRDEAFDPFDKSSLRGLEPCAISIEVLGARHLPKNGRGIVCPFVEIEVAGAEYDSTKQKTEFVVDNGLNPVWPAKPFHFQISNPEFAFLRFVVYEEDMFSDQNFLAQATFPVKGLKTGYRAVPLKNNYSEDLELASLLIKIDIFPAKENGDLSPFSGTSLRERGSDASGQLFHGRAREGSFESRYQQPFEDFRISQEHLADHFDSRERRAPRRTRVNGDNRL

| Structure (SMILES) | inhibition |
| --- | --- |
| O=C1C(=O)N(Cc2ccc(-c3ccsc3)cc2)c2ccc(OC(F)(F)F)cc21 | -5.5% (inactive) |
| Cc1ccc(-n2ncc3c2CC(C)(C)CC3NC(=O)Cc2c(C)noc2C)cc1 (stereo not drawn) | 0.61% (inactive) |
| CCOC(=O)C1CCN(C(=O)c2ccccc2N(C)S(=O)(=O)c2ccccc2)CC1 | 12.6% (active) |
| O=S1(=O)c2ccc(Br)cc2OC[C@@H](Cc2ccccc2)N1Cc1cn(Cc2ccco2)nn1 | 6.61% (inactive) |
| CC(=O)C1=C(O)C(=O)N(c2cccnc2)C1c1ccc([N+](=O)[O-])cc1 (stereo not drawn) | 11.3% (active) |
| CCOC(=O)[C@]12CCCC3=C1N(CCC3)C(=O)[C@@H](CC(=O)N1CCSCC1)C2 | 4.63% (inactive) |
| CN1C(=O)c2cc(NS(C)(=O)=O)ccc2OC[C@@H]2O[C@@H](CC(=O)NCc3ccc(-c4ccccc4)cc3)CC[C@H]21 | -2.2% (inactive) |
| CCc1c(C)nc(SCC(=O)NC2CCCC2)[nH]c1=O | 0.69% (inactive) |
| CN(C(=O)c1cccc(NC(=O)Cc2ccc(NC(=O)C3CCN(C(=O)C4CCCCC4)CC3)cc2)c1)C1CCC1 | 1.78% (inactive) |
| O=c1ccc2c(-c3ccccc3S(=O)(=O)O)c3ccc(O)c(O)c3oc-2c1O | 25.2% (active) |
| O=C1CC[C@@]23CCCN2C(=O)CCC[C@H]3[C@H]1Cc1ccccc1 | 0.07% (inactive) |
| COc1ccc(C(=O)OCCN2CCN(C3CN(Cc4cn(Cc5ccccc5F)nn4)S(=O)(=O)C3)CC2)cc1OC (stereo not drawn) | -0.1% (inactive) |
| CC(C)N1CCCCC(NC(=O)C(C)(C)C)C1=O (stereo not drawn) | -0.44% (inactive) |
| O=C(NC(C(=O)NCCN1CCOCC1)C12CC3CC(CC(C3)C1)C2)C1CCCCC1 (stereo not drawn) | -1.07% (inactive) |
| COCCN(C(=S)Nc1cccc(Cl)c1C)C(C)c1ccco1 (stereo not drawn) | 4.95% (inactive) |
| Cc1ccc(-n2c(SCC(=O)Nc3cccc4ccccc34)nnc2-c2ccccn2)cc1 | -0.11% (inactive) |
| CC(c1ccc(N)cc1)c1cn(C)c2ccccc12 (stereo not drawn) | 0.79% (inactive) |
| COC(=O)[C@@]12CCCCC=C1N(CCc1ccc(Cl)cc1)C(=O)[C@H]2CC(=O)NCc1ccc(OC)c(OC)c1 | 2.08% (inactive) |
| Cc1ccc(-n2ncc3c2CC(C)(C)CC3NC(=O)CCc2cnn(C)c2)cc1 (stereo not drawn) | 13.8% (active) |
| C[C@H](CO)N1C[C@H](C)[C@@H](CN(C)C(=O)C2CCCCC2)OCc2cnnn2CCCC1=O | 0.86% (inactive) |
| CCC(NC(=O)C1C2C=CC3(CN(Cc4ccccc4)C(=O)C13)O2)c1ccccc1 (stereo not drawn) | -2% (inactive) |
| COc1ccnc(C(=O)N2CCC(Oc3cccnc3)CC2)c1 | 0.2% (inactive) |
| Fc1ccc(OCc2nn3c(Cn4nnc5ccccc54)nnc3s2)cc1 | -2.02% (inactive) |
